Active and inactive are the calls of the source.
Experiments:
[1] = system: PRMT1 (protein arginine N-methyltransferase 1); test: small molecules binding arginine methyltransferase PRMT1 – biochemical, small-molecule microarray, 635 nm fluorescence, primary screen (AID 1088); details: higher = more signal;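 note: binding of Prmt1 protein to compounds spotted on small-molecule microarray slides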
[2] = growth effects on S. cerevisiae YJM789 – YJM789 clinical isolate, OD600, 24 h, basal, primary screen (AID 1089); details: higher = more signal, called active from +8 up or from −8 down;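 note: growth of clinical yeast isolate S. cerevisiae YJM 789 seeded 1000 cells per well; test concentration not given here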
[3] = S. pombe growth modifiers, basal conditions – strain 972, OD600, 24 h, no modulator, primary screen (AID 1090);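 note: basal condition with compound alone and no growth modifier present; test concentration not given here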; details: S. pombe 972 growth, higher = more signal, called active from +8 up or from −8 down
[4] = budding yeast growth modifiers under rapamycin – strain BY4716, OD600, 96 h, primary screen (AID 1091); note: test concentration not given here; details: S. cerevisiae BY4716 + rapamycin, higher = more signal, called active from +8 up or from −8 down
[5] = molecular target: Torsin-1A-interacting protein 2 (Homo sapiens) (UniProt Q8NFQ8); test: small molecules binding lysate-expressed LULL1 – cell lysate, human LULL1 lysate, 635/667 nm fluorescence, primary screen (AID 1092); details: small-molecule microarray, hLULL1 lysate binding, 635 nm fluorescence; higher = more signal;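 note: probe is lysate of COS7 cells overexpressing human LULL1; score merges per-feature 667 nm fluorescence with signal-to-noise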
[6] = optical density change of DRC41 E. coli – strain DRC41, OD650, 24 h, E. coli filamentation project, primary screen (AID 1093);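 note: MC1000 strain lacking acrAB efflux and sulA so SOS filamentation is blocked; test concentration not given here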; details: E. coli DRC41 growth, higher = more signal, called active from +8 up or from −8 down
[7] = probe aLefty2 binding to arrayed compounds – biochemical, biotinylated probe, 635/667 nm fluorescence, primary screen (AID 1094); details: small-molecule microarray, higher = more signal;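 note: score merges spot fluorescence near 667 nm with spot signal-to-noise ratio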
[8] = system: Noggin (protein binding on small-molecule microarray); test: small molecules binding Noggin protein – biochemical, 635/667 nm fluorescence, primary screen (AID 1095); details: 635 nm fluorescence, higher = more signal;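 note: score merges 667 nm feature fluorescence with signal to noise over triplicate slides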
[9] = molecular target: Neurogenic locus notch homolog protein 3 (Homo sapiens) (UniProt Q9UM47); test: small molecules binding NOTCH3 protein – biochemical, 635/667 nm fluorescence, primary screen (AID 1096); details: small-molecule microarray, 635 nm fluorescence, higher = more signal
[10] = probe aEGFR binding to arrayed compounds – biochemical, biotinylated probe, 635/667 nm fluorescence, primary screen (AID 1097); details: small-molecule microarray, higher = more signal;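 note: probe is a biotinylated anti-EGFR antibody binding compounds printed on slides; score combines fluorescence near 667 nm and signal to noise of each spot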
[11] = system: Plasmodium falciparum Sir2 (PF13_0152, Sir2A); test: Plasmodium falciparum Sir2A binding compounds – biochemical, small-molecule microarray, 635 nm fluorescence, primary screen (AID 1098); details: fluorescence 635 nm, higher = more signal;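 note: score merges spot fluorescence intensity with its signal-to-noise ratio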
[12] = probe aDKK1 binding to arrayed compounds – biochemical, biotinylated probe, 635/667 nm fluorescence, primary screen (AID 1099); details: small-molecule microarray, higher = more signal;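 note: score merges 667nm spot fluorescence with signal to noise across triplicate slides; reference of the scale not given here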
[13] = probe aCHRDL2 binding to arrayed compounds – biochemical, biotinylated probe, 635/667 nm fluorescence, primary screen (AID 1100); details: small-molecule microarray, higher = more signal
[14] = change in splice reporter luminescence, either direction, cell-based, HEK293, spliceosome inhibition project, primary screen (AID 1101); details: HEK293 splicing luciferase reporter, 24 h, higher = more signal, called active from +8 up or from −8 down;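 note: HEK293 cells carrying a splicing-competent luciferase reporter gene; test concentration not given here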
[15] = molecular target: Fibroblast growth factor 10 (Homo sapiens) (UniProt O15520); test: compounds binding fibroblast growth factor 10 – biochemical, small-molecule microarray, 635 nm fluorescence, primary screen (AID 1102); details: FGF10 binding, fluorescence 635 nm, higher = more signal
[16] = system: glycogen synthase kinase-3 (GSK3A per assay name; protocol says GSK3B); test: compounds binding glycogen synthase kinase-3 – biochemical, small-molecule microarray, 635 nm fluorescence, GSK3A, primary screen (AID 1103); details: fluorescence 635 nm, higher = more signal; note: the record names both GSK3A and GSK3B
[17] = molecular target: Epidermal growth factor receptor (Homo sapiens) (UniProt P00533); test: compounds binding epidermal growth factor receptor – biochemical, small-molecule microarray, 635 nm fluorescence, primary screen (AID 1104); details: EGFR binding, higher = more signal;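 note: score merges 667 nm emission intensity with spot signal to noise over triplicate slides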
[18] = molecular target: Follistatin-related protein 3 (Homo sapiens) (UniProt O95633); test: compounds binding follistatin-related protein 3 – biochemical, small-molecule microarray, 635 nm fluorescence, primary screen (AID 1105); details: FSTL3 binding, higher = more signal;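 note: score merges emission near 667 nm and signal to noise per printed spot across three slides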
[19] = molecular target: Dickkopf-related protein 1 (Homo sapiens) (UniProt O94907); test: small molecules binding DKK1 protein – biochemical, small-molecule microarray, 635 nm fluorescence scan, primary screen (AID 1106); details: higher = more signal;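 note: score merges emission near 667 nm with signal to noise over three replicate slides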
[20] = system: Inhibin beta A chain (activin A); test: small molecules binding activin A – biochemical, small-molecule microarray, 635 nm fluorescence scan, primary screen (AID 1107); details: INHBA, higher = more signal;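 note: mouse activin A protein probed at 4.33 µg/mL on printed slides; score merges bound-protein fluorescence near 667 nm with spot signal-to-noise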

Sequence of Epidermal growth factor receptor (Homo sapiens) (P00533 whole entry, looked up): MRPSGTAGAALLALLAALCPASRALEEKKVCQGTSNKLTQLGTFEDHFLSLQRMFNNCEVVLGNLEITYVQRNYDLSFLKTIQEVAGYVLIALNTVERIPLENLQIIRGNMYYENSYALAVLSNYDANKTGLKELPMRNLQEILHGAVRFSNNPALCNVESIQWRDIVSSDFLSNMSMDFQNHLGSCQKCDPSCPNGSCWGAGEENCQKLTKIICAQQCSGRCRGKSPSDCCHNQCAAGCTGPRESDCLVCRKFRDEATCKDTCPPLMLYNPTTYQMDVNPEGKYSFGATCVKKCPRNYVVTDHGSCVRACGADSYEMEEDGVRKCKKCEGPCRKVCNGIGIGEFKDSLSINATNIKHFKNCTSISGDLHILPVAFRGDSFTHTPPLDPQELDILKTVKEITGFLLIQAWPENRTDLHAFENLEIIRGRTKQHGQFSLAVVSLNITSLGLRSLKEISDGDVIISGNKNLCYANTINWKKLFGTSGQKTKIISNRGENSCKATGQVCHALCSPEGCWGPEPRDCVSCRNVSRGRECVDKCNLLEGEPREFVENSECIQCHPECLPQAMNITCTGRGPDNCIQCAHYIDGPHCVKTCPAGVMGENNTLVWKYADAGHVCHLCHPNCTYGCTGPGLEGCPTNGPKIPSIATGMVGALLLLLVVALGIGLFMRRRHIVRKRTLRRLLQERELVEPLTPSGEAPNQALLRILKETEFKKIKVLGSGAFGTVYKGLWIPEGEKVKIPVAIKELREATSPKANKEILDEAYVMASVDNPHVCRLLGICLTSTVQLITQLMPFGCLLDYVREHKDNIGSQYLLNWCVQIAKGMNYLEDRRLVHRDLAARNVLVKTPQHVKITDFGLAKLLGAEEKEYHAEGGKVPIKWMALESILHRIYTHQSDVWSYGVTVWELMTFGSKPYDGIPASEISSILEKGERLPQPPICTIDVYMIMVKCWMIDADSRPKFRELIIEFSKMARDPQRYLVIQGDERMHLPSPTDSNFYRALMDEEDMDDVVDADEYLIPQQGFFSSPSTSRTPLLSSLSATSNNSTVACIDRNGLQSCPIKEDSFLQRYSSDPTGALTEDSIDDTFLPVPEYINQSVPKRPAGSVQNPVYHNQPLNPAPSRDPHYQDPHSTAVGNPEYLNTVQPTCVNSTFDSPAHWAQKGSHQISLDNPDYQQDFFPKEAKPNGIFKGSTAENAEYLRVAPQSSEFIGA
Sequence of Torsin-1A-interacting protein 2 (Homo sapiens) (Q8NFQ8 whole entry, looked up): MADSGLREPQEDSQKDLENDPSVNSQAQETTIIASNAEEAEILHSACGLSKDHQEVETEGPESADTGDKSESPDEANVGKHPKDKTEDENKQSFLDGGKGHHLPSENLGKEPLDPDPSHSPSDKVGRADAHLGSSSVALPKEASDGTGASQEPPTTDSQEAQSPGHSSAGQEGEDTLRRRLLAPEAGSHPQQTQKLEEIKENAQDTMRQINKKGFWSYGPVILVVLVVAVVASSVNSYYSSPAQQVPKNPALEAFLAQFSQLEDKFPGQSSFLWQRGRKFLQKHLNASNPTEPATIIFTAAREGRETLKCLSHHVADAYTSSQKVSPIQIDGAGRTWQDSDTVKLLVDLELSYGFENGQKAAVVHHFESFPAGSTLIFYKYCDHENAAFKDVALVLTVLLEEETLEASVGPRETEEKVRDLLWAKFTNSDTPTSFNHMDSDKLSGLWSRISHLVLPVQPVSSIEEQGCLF
Sequence of Neurogenic locus notch homolog protein 3 (Homo sapiens) (Q9UM47 whole entry, looked up): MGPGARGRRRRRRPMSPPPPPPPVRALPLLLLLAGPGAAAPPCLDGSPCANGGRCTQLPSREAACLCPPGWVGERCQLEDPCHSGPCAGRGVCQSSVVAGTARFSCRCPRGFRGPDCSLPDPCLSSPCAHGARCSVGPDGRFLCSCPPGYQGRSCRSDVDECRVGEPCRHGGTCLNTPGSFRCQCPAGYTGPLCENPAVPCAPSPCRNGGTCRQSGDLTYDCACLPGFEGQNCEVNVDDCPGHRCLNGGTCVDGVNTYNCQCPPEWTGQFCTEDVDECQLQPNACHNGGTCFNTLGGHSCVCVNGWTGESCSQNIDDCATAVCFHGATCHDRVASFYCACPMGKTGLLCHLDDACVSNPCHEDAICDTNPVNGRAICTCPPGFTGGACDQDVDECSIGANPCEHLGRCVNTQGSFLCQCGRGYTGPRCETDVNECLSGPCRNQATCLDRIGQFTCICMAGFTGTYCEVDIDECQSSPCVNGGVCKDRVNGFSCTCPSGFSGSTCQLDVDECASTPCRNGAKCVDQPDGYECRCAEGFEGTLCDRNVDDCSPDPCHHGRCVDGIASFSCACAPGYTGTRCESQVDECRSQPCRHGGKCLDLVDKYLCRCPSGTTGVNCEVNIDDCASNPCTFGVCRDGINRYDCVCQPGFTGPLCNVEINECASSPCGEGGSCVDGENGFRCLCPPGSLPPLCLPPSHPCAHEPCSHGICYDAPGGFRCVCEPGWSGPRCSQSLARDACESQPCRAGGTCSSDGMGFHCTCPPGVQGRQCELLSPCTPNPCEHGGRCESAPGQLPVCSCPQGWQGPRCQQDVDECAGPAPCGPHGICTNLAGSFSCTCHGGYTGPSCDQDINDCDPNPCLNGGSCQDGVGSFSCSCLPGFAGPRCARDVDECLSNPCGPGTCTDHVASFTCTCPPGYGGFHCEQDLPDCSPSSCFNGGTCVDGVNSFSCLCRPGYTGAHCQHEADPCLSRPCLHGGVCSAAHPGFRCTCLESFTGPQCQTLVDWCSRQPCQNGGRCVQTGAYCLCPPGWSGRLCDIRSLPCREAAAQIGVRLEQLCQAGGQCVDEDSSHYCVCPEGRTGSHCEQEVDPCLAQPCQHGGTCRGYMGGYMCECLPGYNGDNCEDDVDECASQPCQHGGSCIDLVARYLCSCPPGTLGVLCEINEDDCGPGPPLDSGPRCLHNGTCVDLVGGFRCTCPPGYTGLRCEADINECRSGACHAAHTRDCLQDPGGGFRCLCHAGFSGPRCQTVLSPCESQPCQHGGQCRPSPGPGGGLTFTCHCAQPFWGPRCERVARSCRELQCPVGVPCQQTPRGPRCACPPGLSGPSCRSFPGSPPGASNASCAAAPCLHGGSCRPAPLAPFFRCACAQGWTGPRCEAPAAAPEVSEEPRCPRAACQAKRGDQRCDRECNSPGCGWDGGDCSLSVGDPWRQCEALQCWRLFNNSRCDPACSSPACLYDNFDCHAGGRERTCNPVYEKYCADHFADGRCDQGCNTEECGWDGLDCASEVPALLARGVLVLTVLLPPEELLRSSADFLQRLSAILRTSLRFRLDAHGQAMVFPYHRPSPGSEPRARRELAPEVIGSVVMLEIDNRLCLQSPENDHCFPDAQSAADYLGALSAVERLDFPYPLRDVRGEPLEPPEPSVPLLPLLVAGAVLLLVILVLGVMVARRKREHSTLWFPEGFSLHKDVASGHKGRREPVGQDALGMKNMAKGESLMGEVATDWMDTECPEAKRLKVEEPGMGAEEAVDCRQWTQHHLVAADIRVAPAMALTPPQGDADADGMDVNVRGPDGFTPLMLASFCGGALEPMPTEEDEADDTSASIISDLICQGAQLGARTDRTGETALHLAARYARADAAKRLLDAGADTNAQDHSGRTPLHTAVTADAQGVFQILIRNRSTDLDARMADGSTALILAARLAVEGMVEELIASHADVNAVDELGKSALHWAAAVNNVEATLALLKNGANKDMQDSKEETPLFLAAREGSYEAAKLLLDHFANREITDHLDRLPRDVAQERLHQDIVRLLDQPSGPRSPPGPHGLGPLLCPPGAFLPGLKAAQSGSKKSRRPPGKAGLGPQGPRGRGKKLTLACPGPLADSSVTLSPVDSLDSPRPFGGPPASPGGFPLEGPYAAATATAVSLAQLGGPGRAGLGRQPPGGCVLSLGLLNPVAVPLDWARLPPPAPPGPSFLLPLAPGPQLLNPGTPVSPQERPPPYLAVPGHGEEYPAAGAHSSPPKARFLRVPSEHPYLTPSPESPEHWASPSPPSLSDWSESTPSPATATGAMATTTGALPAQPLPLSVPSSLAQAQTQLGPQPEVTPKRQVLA
Sequence of Fibroblast growth factor 10 (Homo sapiens) (O15520 whole entry, looked up): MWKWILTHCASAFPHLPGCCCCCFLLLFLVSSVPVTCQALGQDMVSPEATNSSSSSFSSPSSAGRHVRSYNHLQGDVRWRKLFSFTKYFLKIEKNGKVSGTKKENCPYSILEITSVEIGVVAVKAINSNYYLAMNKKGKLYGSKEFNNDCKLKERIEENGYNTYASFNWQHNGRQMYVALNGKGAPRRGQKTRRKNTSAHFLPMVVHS
Sequence of Dickkopf-related protein 1 (Homo sapiens) (O94907 whole entry, looked up): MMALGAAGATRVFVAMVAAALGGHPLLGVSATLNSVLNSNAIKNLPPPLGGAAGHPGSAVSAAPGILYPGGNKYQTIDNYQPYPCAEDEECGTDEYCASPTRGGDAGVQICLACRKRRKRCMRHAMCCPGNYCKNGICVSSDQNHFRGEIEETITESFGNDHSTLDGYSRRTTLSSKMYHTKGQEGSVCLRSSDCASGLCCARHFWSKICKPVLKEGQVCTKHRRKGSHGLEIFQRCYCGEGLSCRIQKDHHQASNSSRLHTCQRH
Sequence of Follistatin-related protein 3 (Homo sapiens) (O95633 whole entry, looked up): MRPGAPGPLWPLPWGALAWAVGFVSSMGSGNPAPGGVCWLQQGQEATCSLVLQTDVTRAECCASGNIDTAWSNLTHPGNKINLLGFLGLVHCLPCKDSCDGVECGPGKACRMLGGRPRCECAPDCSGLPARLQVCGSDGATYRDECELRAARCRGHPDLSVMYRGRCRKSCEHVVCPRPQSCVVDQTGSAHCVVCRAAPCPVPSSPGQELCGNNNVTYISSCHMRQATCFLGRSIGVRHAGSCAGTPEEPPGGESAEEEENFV

| Compound | composite z-score [1] | z-score [2] | z-score [3] | z-score [4] | composite z-score [5] | z-score [6] | composite z-score [7] | composite z-score [8] | composite z-score [9] | composite z-score [10] | composite z-score [11] | composite z-score [12] | composite z-score [13] | z-score [14] | composite z-score [15] | composite z-score [16] | composite z-score [17] | composite z-score [18] | composite z-score [19] | composite z-score [20] |
| --- | --- | --- | --- | --- | --- | --- | --- | --- | --- | --- | --- | --- | --- | --- | --- | --- | --- | --- | --- | --- |
| CN1C(=O)C2C(C1=O)C1C=C(CCCO)C2C(c2cccs2)N1Cc1cc2c(cc1Br)OCO2 (stereo not given) | 1.54 | -0.653 (inactive) | -1.25 (inactive) | -0.631 (inactive) | 3.41 | 1.12 (inactive) | 0.0923 | 0.639 | 1.03 | 0.095 | 0.989 | 0.738 | 0.377 | -0.139 (inactive) | 0.922 | 1.34 | 0.424 | 1.49 | 0.373 | 1.51 |
| C=C(COC)/C(=C/C[C@@H](OC(C)=O)c1ccc(CO)o1)c1cc(C(=O)OC)ccc1OC | 1.02 | 0.932 (inactive) | 0.369 (inactive) | 0.264 (inactive) | 1.81 | 0.0184 (inactive) | -0.166 | 1.07 | 0.711 | -0.0828 | 0.403 | -0.138 | -0.0929 | 0.36 (inactive) | 1.17 | 0.0212 | -0.725 | -0.185 | -0.305 | 1.08 |
| CC(=O)N1CC(C(O)C2C=CC3C(=O)NC(=O)C3N2Nc2ccc(Cl)cc2Cl)c2ccccc21 (stereo not given) | 0.825 | 1.14 (inactive) | 0.734 (inactive) | 1.81 (inactive) | 2.74 | -0.948 (inactive) | 0.131 | -0.575 | 0.91 | -0.0594 | 0.669 | 1.95 | 1.07 | 0.622 (inactive) | 0.693 | -0.28 | -0.105 | 0.797 | 0.0106 | 1.19 |
| CN(C)C(=O)[C@]1(CCS(=O)(=O)c2ccccc2)N=C(c2ccc(OCCCO)cc2)O[C@@H]1c1ccccc1 | 1.42 | -0.897 (inactive) | -0.804 (inactive) | 4.54 (inactive) | 3.57 | 0.29 (inactive) | 0.0943 | 0.577 | 1.01 | 0.127 | 1.45 | 0.483 | 0.515 | -0.621 (inactive) | 1.48 | 1.26 | -0.0269 | 0.552 | -0.323 | 0.82 |
| CC(=O)NCCCC[C@@H]1NC(=O)[C@@H]2C[C@H](C(=O)NCCCCCCN)[C@H](c3cccc(OCCO)c3)N2C1=O | 0.858 | 0.119 (inactive) | -0.646 (inactive) | -0.831 (inactive) | 2.3 | -0.314 (inactive) | -0.0554 | 0.271 | -0.239 | -0.175 | 1.04 | 0.504 | 0.61 | 0.248 (inactive) | 0.906 | 0.132 | -0.556 | -0.309 | -0.733 | 0.288 |
| COc1cc(NN2C(C(O)c3ccccc3)C=CC3C(=O)N(C)C(=O)C32)cc(OC)c1OC (stereo not given) | 1.53 | 0.679 (inactive) | 0.529 (inactive) | 0.328 (inactive) | 2.98 | -0.852 (inactive) | 0.12 | 0.27 | 0.832 | -0.0581 | 0.618 | 0.195 | 0.8 | -0.676 (inactive) | 0.422 | 0.843 | 0.187 | 0.362 | -0.186 | 0.784 |
| O=C1C[C@@](C(=O)NCc2ccccc2)(c2ccc([N+](=O)[O-])cc2)[C@@H](c2ccc(CO)cc2I)N1CC12CC3CC(CC(C3)C1)C2 | 1.55 | -0.369 (inactive) | -0.613 (inactive) | 2.84 (inactive) | 2.61 | -0.343 (inactive) | 0.0578 | 1.8 | 1.09 | 0.0042 | 1.05 | -0.0517 | 0.214 | -0.218 (inactive) | 1.31 | 0.794 | 0.547 | 1.44 | 0.578 | -0.0204 |
| COCC1=C2[C@@H](CCc3ccccc3)OB(O)C[C@@H]2[C@@H]2C(=O)N(C)C(=O)[C@@H]2C1 | -0.0522 | -0.31 (inactive) | -1.56 (inactive) | -0.53 (inactive) | 0.332 | -0.817 (inactive) | -0.0141 | 0.0638 | 0.183 | -0.131 | -0.069 | -0.333 | -0.57 | 0.348 (inactive) | 0.711 | -0.0422 | 0.3 | 0.146 | 0.216 | 0.808 |
| CCCCCCCCCCC(O)C1C=CC2C(=O)N(c3ccccc3)C(=O)C2N1Nc1ccccc1F (stereo not given) | 0.545 | 0.536 (inactive) | 0.849 (inactive) | 1.62 (inactive) | 1.59 | -1.47 (inactive) | -0.0713 | -1.47 | -0.277 | -0.0576 | 0.565 | 0.0158 | 0.973 | 1.25 (inactive) | -0.387 | -0.676 | -0.571 | -0.292 | -0.867 | 1.21 |
| Nc1cc(Br)ccc1C(=O)O | 0.409 | -0.585 (inactive) | -1.64 (inactive) | -0.0096 (inactive) | 0.568 | -1.2 (inactive) | -0.0664 | 0.136 | 0.332 | -0.0961 | -0.0113 | 0.149 | -0.155 | -0.00991 (inactive) | 0.339 | 0.285 | 0.029 | 0.111 | 0.241 | 0.0301 |

From PubChem BioAssay
